# Measured values taken from PubChem BioAssay (EPA / NIEHS).
# Inconclusive results are not listed. The source made the active and inactive calls. How the source made its calls: active means hit-call score of the fitted dose curve at least 0.9, where 1 is the maximum; inconclusive means response in the unintended direction; inactive means score below 0.9.
# Tests used:
# [1] = biological target: human Adrenergic, Alpha 2A Receptor (Adra2A), ADRA2A (gene 150) (UniProt P08913); experiment: NVS_GPCR_hAdra2A: NovaScreen (NVS) G Protein-Coupled Receptor Assay for human Adrenergic, Alpha 2A Receptor (Adra2A) (AID 2283257)
# Outline: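 Displacement of a specific radioligand from HT29 membrane protein was counted by filter scintillation after 1 h. Compounds were screened in duplicate at 25 uM, and actives were retested in concentration series. Fitting was positive-direction against DMSO.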
# [2] = biological target: human Adrenergic, Alpha 2c Receptor (Adra2C), ADRA2C (gene 152) (UniProt P18825); experiment: NVS_GPCR_hAdra2C: NovaScreen (NVS) G Protein-Coupled Receptor Assay for human Adrenergic, Alpha 2c Receptor (Adra2C) (AID 2283259)
# Outline: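 Screened first in duplicate at 25 uM, with actives then run as concentration series. Membranes from Sf9 cells were exposed for 1 h, and displacement of radioligand was counted after filtration, using DMSO as baseline.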
# [3] = biological target: human Adrenergic, Beta 3 Receptor (Adrb3), ADRB3 (gene 155) (UniProt P13945); experiment: NVS_GPCR_hAdrb3: NovaScreen (NVS) G Protein-Coupled Receptor Assay for human Adrenergic, Beta 3 Receptor (Adrb3) (AID 2283262)
# Outline: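 A cell-free filter binding assay read by scintillation counting, with displacement of a specific radioligand measured after 1 hour. The receptor source was SK-N-MC extracts (cells pretreated with isoproterenol and 8-bromo-cAMP). Compounds were first tested at 25 uM in duplicate and then in concentration series.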
# [4] = biological target: D(1A) dopamine receptor (Homo sapiens) (UniProt P21728); experiment: NVS_GPCR_hDRD1: NovaScreen (NVS) G Protein-Coupled Receptor Assay for human Dopamine Receptor D1 (DRD1) (AID 2283269)
# Outline: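 Cell-free competition with radioligand, filter-trapped and scintillation-counted 1 h post-dose, using HEK293-derived human D1 preparation. Duplicate single-point testing at 25 uM first, then concentration series for actives; DMSO served as baseline, loss-of-signal scored.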
# [5] = biological target: Muscarinic acetylcholine receptor M5 (Homo sapiens) (UniProt P08912); experiment: NVS_GPCR_hM5: NovaScreen (NVS) G Protein-Coupled Receptor Assay for human Muscarinic, M5 Receptor (AID 2283275)
# Outline: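 Chemicals passing a primary duplicate screen at 25 uM were run as singleton concentration series, maximum 50 uM. Displacement of a specific radioligand from CHO-extracted receptor was read by filter scintillation after 1 h, relative to DMSO.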
# [6] = biological target: human Serotonin, 5-Hydroxytryptamine Receptor 7 (5HT7), HTR7 (gene 3363) (UniProt P34969); experiment: NVS_GPCR_h5HT7: NovaScreen (NVS) G Protein-Coupled Receptor Assay for human Serotonin, 5-Hydroxytryptamine Receptor 7 (5HT7) (AID 2283255);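 further: hits reduce specific radioligand binding relative to DMSO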
# Outline: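 Filter-bound radioactivity counted after 1 h, with loss of specific radioligand binding fitted against DMSO. Membrane protein came from CHO cells expressing human 5HT7. Chemicals were tested first at 25 uM in duplicate, then in concentration series if active.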
# [7] = biological target: human Adrenergic, Beta 1 Receptor (Adrb1), ADRB1 (gene 153) (UniProt P08588); experiment: NVS_GPCR_hAdrb1: NovaScreen (NVS) G Protein-Coupled Receptor Assay for human Adrenergic, Beta 1 Receptor (Adrb1) (AID 2283258)
# Outline: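 Membranes/protein extracted from human neuroepithelioma cells, radioligand competition binding read by filtration and scintillation 2 h post-dose. Single 25 uM duplicate screen, then concentration-response follow-up; DMSO as negative control.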
# [8] = biological target: Beta-2 adrenergic receptor (Homo sapiens) (UniProt P07550); experiment: NVS_GPCR_hAdrb2: NovaScreen (NVS) G Protein-Coupled Receptor Assay for human Adrenergic, Beta 2 Receptor (Adrb2) (AID 2283261)
# Outline: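 Compounds screened in duplicate at 25 uM, then actives in concentration series. Human beta-2 receptor from CHO material, cell-free; radioligand displacement after 1 h measured by filtration and scintillation against DMSO baseline.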
# [9] = biological target: Type-1 angiotensin II receptor (Homo sapiens) (UniProt P30556); experiment: NVS_GPCR_hAT1: NovaScreen (NVS) G Protein-Coupled Receptor Assay for human Angiotensin II receptor type 1 (AT1) (AID 2283263)
# Outline: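 Hits from a 25 uM duplicate screen (threshold e.g. 30% inhibition) were run in concentration-response with 50 uM top concentration. Displacement of specific radioligand from KAN-TS membrane preparations measured after 3 h by filter scintillation, DMSO as baseline.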
# [10] = biological target: human Dopamine Receptor D4.4 (DRD4.4), DRD4 (gene 1815) (UniProt P21917); experiment: NVS_GPCR_hDRD4.4: NovaScreen (NVS) G Protein-Coupled Receptor Assay for human Dopamine Receptor D4.4 (DRD4.4) (AID 2283264)
# Outline: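 Filter-binding assay with a tritiated or iodinated ligand, cell-free receptor prepared from CHO, 1 hour. Loss of bound radioactivity versus DMSO; single 25 uM duplicate screen, then concentration-response for actives.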
# [11] = biological target: human Histamine 1 Receptor (H1), HRH1 (gene 3269) (UniProt P35367); experiment: NVS_GPCR_hH1: NovaScreen (NVS) G Protein-Coupled Receptor Assay for human Histamine 1 Receptor (H1) (AID 2283268)
# Outline: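 Filter-based scintillation detection of radioligand binding to human H1, 1 h incubation; chemicals screened in duplicate at 25 uM, then concentration-response; signal loss relative to DMSO taken as activity.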
# [12] = biological target: Muscarinic acetylcholine receptor M1 (Homo sapiens) (UniProt P11229); experiment: NVS_GPCR_hM1: NovaScreen (NVS) G Protein-Coupled Receptor Assay for human Muscarinic, M1 Receptor (AID 2283270)
# Outline: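 Actives from a duplicate 25 uM single-point screen were retested in concentration series. Binding measured as displacement of a radioligand from CHO-derived receptor preparation, 1 h incubation, filtration and scintillation counting, analysed as signal loss against DMSO.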
# [13] = biological target: Muscarinic acetylcholine receptor M3 (Homo sapiens) (UniProt P20309); experiment: NVS_GPCR_hM3: NovaScreen (NVS) G Protein-Coupled Receptor Assay for human Muscarinic, M3 Receptor (AID 2283272)
# Outline: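 Radioligand displacement binding on human M3 receptor in CHO-derived membranes, 1 h incubation, filter-based scintillation counting. Primary screen in duplicate at 25 uM; actives followed up in concentration series; loss of signal versus DMSO.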
# [14] = biological target: human Muscarinic, M4 Receptor, CHRM4 (gene 1132) (UniProt P08173); experiment: NVS_GPCR_hM4: NovaScreen (NVS) G Protein-Coupled Receptor Assay for human Muscarinic, M4 Receptor (AID 2283274)
# Outline: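 Filter-based scintillation counting of radioligand bound to CHO-expressed human M4 preparations after 1 h; loss of signal fitted versus DMSO. Initial duplicate testing at 25 uM, concentration-response follow-up for actives.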
# [15] = biological target: human Adenosine A1 Receptor (AdoRA1), ADORA1 (gene 134) (UniProt P30542); experiment: NVS_GPCR_hAdoRA1: NovaScreen (NVS) G Protein-Coupled Receptor Assay for human Adenosine A1 Receptor (AdoRA1) (AID 2283254)
# Outline: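 Radioligand competition binding on human cortical membranes, 1 h after compound addition; bound radioactivity read by filtration and scintillation counting. Loss of signal versus DMSO baseline scored as displacement; primary screen duplicate at 25 uM, actives retested in concentration series.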
# [16] = biological target: human Adenosine A2a Receptor (AdoRA2a), ADORA2A (gene 135) (UniProt P29274); experiment: NVS_GPCR_hAdoRA2a: NovaScreen (NVS) G Protein-Coupled Receptor Assay for human Adenosine A2a Receptor (AdoRA2a) (AID 2283256)
# Outline: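 HEK293-derived receptor preparation, radioligand displacement, 1.5 h, filtration + scintillation read. Loss of bound signal scored vs DMSO. Single-point 25 uM in duplicate first, then concentration-response for actives.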
# [17] = biological target: Muscarinic acetylcholine receptor M2 (Homo sapiens) (UniProt P08172); experiment: NVS_GPCR_hM2: NovaScreen (NVS) G Protein-Coupled Receptor Assay for human Muscarinic, M2 Receptor (AID 2283273)
# Outline: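 Filter-based radiodetection read bound radioligand 1 h after dosing CHO-derived membrane protein. Single-concentration duplicates (25 uM) first, then concentration-response for actives; signal loss versus DMSO scored.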
# [18] = biological target: human Endothelin Receptor Type B (ETB), EDNRB (gene 1910) (UniProt P24530); experiment: NVS_GPCR_hETB: NovaScreen (NVS) G Protein-Coupled Receptor Assay for human Endothelin Receptor Type B (ETB) (AID 2283267)
# Outline: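 Filter-based scintillation readout of radioligand displacement, 4 h, using membranes from human astrocytoma cells. Actives from a 25 uM duplicate screen were retested in concentration-response (top 50 uM) relative to DMSO baseline.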
# [19] = biological target: human Leukotriene B4 Receptor 1 (LTB4-BLT1), LTB4R (gene 1241) (UniProt Q15722); experiment: NVS_GPCR_hLTB4_BLT1: NovaScreen (NVS) G Protein-Coupled Receptor Assay for human Leukotriene B4 Receptor 1 (LTB4-BLT1) (AID 2283271)
# Outline: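 Cell-free human neutrophil receptor preparation, 1 h exposure, radioligand binding read by filter scintillation counting. Single 25 uM duplicate screen, then concentration series topping at 50 uM; binding loss scored against DMSO baseline.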
# [20] = biological target: human Endothelin Receptor Type A (ETA), EDNRA (gene 1909) (UniProt P25101); experiment: NVS_GPCR_hETA: NovaScreen (NVS) G Protein-Coupled Receptor Assay for human Endothelin Receptor Type A (ETA) (AID 2283265)
# Outline: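 Binding of radioligand to membrane protein extracted from SH-SY5Y cells was read by filtration and scintillation after 3 h. Compounds were screened at 25 uM in duplicate, with hits followed up in singleton concentration series to 50 uM.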
# human Muscarinic, M4 Receptor, CHRM4 (gene 1132), sequence (P08173 whole entry, looked up): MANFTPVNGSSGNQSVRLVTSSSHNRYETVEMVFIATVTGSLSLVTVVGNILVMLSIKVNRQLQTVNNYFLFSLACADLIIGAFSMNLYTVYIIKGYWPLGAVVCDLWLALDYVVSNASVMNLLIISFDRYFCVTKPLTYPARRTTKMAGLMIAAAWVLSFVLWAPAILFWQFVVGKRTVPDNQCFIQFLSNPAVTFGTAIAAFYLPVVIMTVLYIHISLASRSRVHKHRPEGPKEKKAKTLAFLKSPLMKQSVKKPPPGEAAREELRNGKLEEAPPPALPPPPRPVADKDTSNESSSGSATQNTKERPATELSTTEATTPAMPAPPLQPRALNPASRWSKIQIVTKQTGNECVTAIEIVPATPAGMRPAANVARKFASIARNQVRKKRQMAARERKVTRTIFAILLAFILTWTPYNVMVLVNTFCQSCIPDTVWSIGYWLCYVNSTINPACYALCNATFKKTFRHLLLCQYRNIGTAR
# human Serotonin, 5-Hydroxytryptamine Receptor 7 (5HT7), HTR7 (gene 3363), sequence (P34969 whole entry, looked up): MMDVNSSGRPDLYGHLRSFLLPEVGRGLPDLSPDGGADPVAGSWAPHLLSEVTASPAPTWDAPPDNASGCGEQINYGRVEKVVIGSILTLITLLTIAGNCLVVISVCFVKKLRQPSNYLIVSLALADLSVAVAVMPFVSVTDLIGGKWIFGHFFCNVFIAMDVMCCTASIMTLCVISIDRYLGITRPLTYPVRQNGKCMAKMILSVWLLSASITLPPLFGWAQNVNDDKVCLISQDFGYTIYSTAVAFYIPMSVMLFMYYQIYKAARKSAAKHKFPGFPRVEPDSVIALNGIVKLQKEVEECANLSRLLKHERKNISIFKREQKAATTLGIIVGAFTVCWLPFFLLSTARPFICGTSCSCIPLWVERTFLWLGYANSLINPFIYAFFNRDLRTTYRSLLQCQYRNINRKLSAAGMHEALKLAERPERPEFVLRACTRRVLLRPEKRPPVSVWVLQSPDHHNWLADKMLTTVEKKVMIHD
# human Adrenergic, Alpha 2c Receptor (Adra2C), ADRA2C (gene 152), sequence (P18825 whole entry, looked up): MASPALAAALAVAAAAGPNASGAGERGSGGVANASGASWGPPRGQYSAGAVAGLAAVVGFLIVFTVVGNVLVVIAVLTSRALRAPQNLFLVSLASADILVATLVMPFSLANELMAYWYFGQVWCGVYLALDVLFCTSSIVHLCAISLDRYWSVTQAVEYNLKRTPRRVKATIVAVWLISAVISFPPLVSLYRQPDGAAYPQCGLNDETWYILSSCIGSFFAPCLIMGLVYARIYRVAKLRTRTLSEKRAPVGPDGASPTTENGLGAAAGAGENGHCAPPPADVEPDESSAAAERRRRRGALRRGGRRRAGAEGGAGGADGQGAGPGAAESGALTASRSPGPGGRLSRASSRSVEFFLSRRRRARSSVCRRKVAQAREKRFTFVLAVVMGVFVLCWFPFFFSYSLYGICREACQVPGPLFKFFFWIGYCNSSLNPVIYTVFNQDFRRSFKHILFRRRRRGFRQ
# human Leukotriene B4 Receptor 1 (LTB4-BLT1), LTB4R (gene 1241), sequence (Q15722 whole entry, looked up): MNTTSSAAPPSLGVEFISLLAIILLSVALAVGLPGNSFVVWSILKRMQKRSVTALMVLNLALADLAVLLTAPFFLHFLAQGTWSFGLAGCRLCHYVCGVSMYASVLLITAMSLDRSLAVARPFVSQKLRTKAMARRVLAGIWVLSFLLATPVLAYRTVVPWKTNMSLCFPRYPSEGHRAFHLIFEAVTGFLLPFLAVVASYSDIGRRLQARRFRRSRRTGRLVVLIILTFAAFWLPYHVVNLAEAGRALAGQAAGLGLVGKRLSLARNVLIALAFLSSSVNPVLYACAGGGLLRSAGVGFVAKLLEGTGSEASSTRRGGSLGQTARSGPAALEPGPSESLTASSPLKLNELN
# human Dopamine Receptor D4.4 (DRD4.4), DRD4 (gene 1815), sequence (P21917 whole entry, looked up): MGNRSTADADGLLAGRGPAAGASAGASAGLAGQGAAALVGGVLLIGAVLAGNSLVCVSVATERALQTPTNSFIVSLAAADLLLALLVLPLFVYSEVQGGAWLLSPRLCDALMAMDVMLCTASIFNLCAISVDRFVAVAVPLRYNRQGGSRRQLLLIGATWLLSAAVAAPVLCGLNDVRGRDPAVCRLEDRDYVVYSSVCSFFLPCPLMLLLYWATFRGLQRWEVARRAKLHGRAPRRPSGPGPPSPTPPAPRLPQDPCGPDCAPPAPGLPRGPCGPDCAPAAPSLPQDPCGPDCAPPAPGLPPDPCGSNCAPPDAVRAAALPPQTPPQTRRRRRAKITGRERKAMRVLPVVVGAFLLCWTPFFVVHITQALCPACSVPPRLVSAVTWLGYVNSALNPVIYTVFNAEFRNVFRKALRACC
# Muscarinic acetylcholine receptor M5 (Homo sapiens), sequence (P08912 whole entry, looked up): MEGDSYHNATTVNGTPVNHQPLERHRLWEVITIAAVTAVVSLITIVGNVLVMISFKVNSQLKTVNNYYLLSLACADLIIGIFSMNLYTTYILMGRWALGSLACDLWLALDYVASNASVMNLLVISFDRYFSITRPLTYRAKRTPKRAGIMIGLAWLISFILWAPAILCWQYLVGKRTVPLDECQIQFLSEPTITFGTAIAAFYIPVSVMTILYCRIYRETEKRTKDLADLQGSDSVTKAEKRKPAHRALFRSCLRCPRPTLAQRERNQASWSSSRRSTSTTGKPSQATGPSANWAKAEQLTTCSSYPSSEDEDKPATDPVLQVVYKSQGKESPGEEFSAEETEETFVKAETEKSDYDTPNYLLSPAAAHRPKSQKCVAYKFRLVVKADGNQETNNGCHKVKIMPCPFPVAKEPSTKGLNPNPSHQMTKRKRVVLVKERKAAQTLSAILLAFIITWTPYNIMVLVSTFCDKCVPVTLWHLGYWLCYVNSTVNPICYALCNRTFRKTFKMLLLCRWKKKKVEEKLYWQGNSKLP
# Muscarinic acetylcholine receptor M2 (Homo sapiens), sequence (P08172 whole entry, looked up): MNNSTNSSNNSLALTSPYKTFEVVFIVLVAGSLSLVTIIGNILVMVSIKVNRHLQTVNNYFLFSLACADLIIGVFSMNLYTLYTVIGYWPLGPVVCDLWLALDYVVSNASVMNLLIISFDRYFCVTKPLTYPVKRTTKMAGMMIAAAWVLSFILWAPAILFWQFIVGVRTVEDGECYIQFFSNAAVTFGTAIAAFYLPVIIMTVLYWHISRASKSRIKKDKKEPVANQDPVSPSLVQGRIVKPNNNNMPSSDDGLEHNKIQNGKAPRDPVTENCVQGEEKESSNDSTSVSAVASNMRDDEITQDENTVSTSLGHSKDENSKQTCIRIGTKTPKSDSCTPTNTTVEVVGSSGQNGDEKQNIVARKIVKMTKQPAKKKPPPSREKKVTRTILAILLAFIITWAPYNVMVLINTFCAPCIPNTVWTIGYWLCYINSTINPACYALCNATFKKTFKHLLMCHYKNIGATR
# human Adrenergic, Beta 3 Receptor (Adrb3), ADRB3 (gene 155), sequence (P13945 whole entry, looked up): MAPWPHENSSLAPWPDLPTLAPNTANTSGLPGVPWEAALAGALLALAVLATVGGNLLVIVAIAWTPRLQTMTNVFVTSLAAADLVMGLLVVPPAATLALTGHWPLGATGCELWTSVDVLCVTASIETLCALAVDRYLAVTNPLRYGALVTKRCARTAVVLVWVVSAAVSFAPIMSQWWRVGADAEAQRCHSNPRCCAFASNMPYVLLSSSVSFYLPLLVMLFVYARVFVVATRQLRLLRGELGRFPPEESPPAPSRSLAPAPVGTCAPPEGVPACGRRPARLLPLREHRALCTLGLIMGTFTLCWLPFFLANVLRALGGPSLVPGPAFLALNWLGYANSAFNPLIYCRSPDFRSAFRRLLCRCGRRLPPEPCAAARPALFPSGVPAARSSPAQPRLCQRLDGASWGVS
# human Adrenergic, Beta 1 Receptor (Adrb1), ADRB1 (gene 153), sequence (P08588 whole entry, looked up): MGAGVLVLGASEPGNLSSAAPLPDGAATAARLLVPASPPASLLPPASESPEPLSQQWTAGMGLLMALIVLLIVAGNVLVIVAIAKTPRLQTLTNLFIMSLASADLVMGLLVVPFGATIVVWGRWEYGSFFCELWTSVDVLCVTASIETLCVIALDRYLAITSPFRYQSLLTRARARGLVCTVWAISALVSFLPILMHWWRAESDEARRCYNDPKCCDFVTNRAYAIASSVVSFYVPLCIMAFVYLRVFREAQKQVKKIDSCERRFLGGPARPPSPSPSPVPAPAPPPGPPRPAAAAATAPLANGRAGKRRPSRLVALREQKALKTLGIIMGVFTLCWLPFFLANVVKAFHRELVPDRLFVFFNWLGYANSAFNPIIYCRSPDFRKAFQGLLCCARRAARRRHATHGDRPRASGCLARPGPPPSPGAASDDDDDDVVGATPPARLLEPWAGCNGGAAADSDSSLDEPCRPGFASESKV
# D(1A) dopamine receptor (Homo sapiens), sequence (P21728 whole entry, looked up): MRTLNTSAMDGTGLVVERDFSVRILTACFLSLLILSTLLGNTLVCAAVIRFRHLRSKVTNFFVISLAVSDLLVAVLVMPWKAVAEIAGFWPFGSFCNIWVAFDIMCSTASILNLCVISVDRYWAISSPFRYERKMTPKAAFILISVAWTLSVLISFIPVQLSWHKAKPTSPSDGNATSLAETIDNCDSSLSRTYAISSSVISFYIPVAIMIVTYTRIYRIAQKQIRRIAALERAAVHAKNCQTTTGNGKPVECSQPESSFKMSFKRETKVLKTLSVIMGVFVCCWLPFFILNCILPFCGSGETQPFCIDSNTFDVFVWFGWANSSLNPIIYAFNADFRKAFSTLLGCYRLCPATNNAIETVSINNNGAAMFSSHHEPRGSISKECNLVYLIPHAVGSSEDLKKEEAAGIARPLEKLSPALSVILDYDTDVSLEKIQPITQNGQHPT
# Type-1 angiotensin II receptor (Homo sapiens), sequence (P30556 whole entry, looked up): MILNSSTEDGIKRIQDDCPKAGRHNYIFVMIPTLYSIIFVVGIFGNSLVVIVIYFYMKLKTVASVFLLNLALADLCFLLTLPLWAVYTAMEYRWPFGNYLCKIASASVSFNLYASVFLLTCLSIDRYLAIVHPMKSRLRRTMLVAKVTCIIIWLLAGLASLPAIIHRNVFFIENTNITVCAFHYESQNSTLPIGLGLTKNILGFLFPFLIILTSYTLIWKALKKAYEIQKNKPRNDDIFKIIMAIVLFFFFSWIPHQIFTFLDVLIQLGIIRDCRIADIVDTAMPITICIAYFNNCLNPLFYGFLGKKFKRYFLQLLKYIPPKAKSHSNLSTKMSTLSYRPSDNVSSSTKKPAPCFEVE
smiles,measurement,setting,value
COc1ccc(OC(F)(F)F)cc1CN[C@H]1CCCN[C@H]1c1ccccc1,AC50,[1],13.4 µM (active)
same,AC50,[2],10.6 µM (active)
same,AC50,[3],20.5 µM (active)
same,AC50,[4],25 µM (active)
same,AC50,[5],9.18 µM (active)
CCCCCCCCCCCCCCOS(=O)(=O)O,AC50,[6],16.5 µM (active)
same,AC50,[7],5.22 µM (active)
same,AC50,[2],2.99 µM (active)
same,AC50,[8],15.4 µM (active)
same,outcome,[9],inactive
same,AC50,[10],13.3 µM (active)
same,AC50,[11],28.1 µM (active)
same,AC50,[4],5.18 µM (active)
same,AC50,[12],25 µM (active)
same,AC50,[13],25 µM (active)
same,AC50,[14],31.9 µM (active)
same,AC50,[5],16.5 µM (active)
Nc1nc(Cl)nc2c1ncn2[C@H]1C[C@H](O)[C@@H](CO)O1,AC50,[15],8.99 µM (active)
same,AC50,[16],13.1 µM (active)
CN(C)C(=O)NC1(c2ccccc2)CCN(CC[C@@]2(c3ccc(F)c(F)c3)CN(C(=O)c3ccccc3)CCO2)CC1,AC50,[16],23.5 µM (active)
same,AC50,[17],9.11 µM (active)
same,AC50,[14],16.9 µM (active)
same,AC50,[5],12.8 µM (active)
Cc1cc(SC2=C(O)C[C@@](CCc3ccc(N)cc3)(C(C)C)OC2=O)c(C(C)(C)C)cc1CO,outcome,[11],inactive
same,outcome,[4],inactive
same,outcome,[12],inactive
same,outcome,[14],inactive
same,outcome,[5],inactive
O=C(NS(=O)(=O)/C=C/c1cccs1)c1ccc(F)cc1Br,outcome,[18],inactive
CC(=O)OCC(COC(C)=O)OC(C)=O,AC50,[19],40.5 µM (active)
O=C(N[C@@H](c1ccccc1)[C@@H]1CCCCN1)c1cccc(C(F)(F)F)c1Cl,AC50,[6],8.16 µM (active)
same,outcome,[3],inactive
same,outcome,[10],inactive
same,outcome,[11],inactive
same,AC50,[4],12.1 µM (active)
same,AC50,[5],25 µM (active)
CCc1cc(C2=C(C(=O)O)N(c3ccccc3C(F)(F)F)S(=O)(=O)c3ccccc32)cc2c1OCO2,AC50,[9],16.2 µM (active)
same,AC50,[20],0.0451 µM (active)
same,AC50,[18],0.442 µM (active)
same,AC50,[19],17.1 µM (active)
O=C1OC(c2ccc(O)cc2)(c2ccc(O)cc2)c2ccccc21,AC50,[15],1.03 µM (active)
same,AC50,[4],4.96 µM (active)
CN(C)C(=O)NC1(c2ccccc2)CCN(CCC[C@]2(c3ccc(Cl)c(Cl)c3)CCCN(C(=O)c3ccccc3)C2)CC1,outcome,[6],inactive
same,outcome,[3],inactive
same,AC50,[10],6.25 µM (active)
same,AC50,[12],2.02 µM (active)
same,AC50,[13],3.84 µM (active)
same,AC50,[17],2.41 µM (active)
same,AC50,[14],3.46 µM (active)
same,AC50,[5],2.01 µM (active)
CC(C)(C)c1ccccc1,outcome,[6],inactive
CCCCCCC(CCCCCCCCCCC(=O)OCC(COC(C)=O)OC(C)=O)OC(C)=O (centres undefined),outcome,[7],inactive
CCCCc1nc2cccnc2n1Cc1ccc(-c2ccccc2-c2nnn[nH]2)cc1,outcome,[2],inactive
same,AC50,[9],0.0191 µM (active)
CCCCC(CC)CO (centres undefined),outcome,[19],inactive
O=NO,outcome,[14],inactive
CC(C)c1cccc(C(C)C)c1,outcome,[7],inactive
CO[C@@H]1COCC[C@@H]1N[C@@H]1CC[C@@](C(=O)N2CCc3ncc(C(F)(F)F)cc3C2)(C(C)C)C1,AC50,[17],12.3 µM (active)
same,AC50,[14],25 µM (active)
